Assay results: PubChem BioAssay AID652136 (The Scripps Research Institute Molecular Screening Center, 2013)
Hit rate of the full screen: of about 2,400 compounds, about 1,900 (79%) were called active. The set was probably picked from earlier hits. Not all results are given here. Values without a mark were called inactive.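 How the source made its calls: active means inhibition above the mean of all tested compounds plus 3 SD (cut at about 3% in these data); inactive means the rest.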

test: StAR reporter signal changes without DAX1, counter-screen for DAX1 inhibitor project, cell-based, luminescence, AF-2 mutant SF-1, transactivation (AID 652136); details: HEK293 StAR-luciferase, SF-1 AF2 mutant, at 6.8 µM, stronger effect = higher value;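 further: 0% = DAX-1 transfected cells with DMSO and 100% = cells without DAX-1 with DMSO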

Question: Which inhibition does the source give for `O=c1oc(/C=C/c2ccccc2)nc2ccccc12` here?
Answer: 7.24% (active)

Question: Which inhibition does the source give for `CNCC(O)c1ccc(O)c(O)c1` (stereo unspecified) here?
Answer: -2.85%

Question: With `COc1cc(C2c3cc4c(cc3C(O)C3COC(=O)C23)OCO4)cc(OC)c1OC` (stereo unspecified) as the molecule, how does the inhibition read?
Answer: -5.65%

Question: Which inhibition does the source give for `Cc1cc(N)n2nc(-c3ccc(C(C)(C)C)cc3)cc2n1` here?
Answer: 8.64% (active)

Question: With `CCOc1ccc(S(=O)(=O)Nc2cccc(C(=O)NCC3(N4CCCCC4)CCCCC3)c2)cc1` as the molecule, how does the inhibition read?
Answer: 5.11% (active)

Question: With `CCSc1nnc(NC(=O)c2ccc(C)cc2)s1` as the molecule, how does the inhibition read?
Answer: 6.21% (active)

Question: Which inhibition does the source give for `O=C(NCC1(N2CCCCC2)CCCCC1)c1ccc(NS(=O)(=O)c2ccc(F)cc2)cc1` here?
Answer: 6.24% (active)

Question: For `O=C(CSc1cccc[n+]1[O-])c1ccc(-c2ccccc2)cc1`, which inhibition is on record?
Answer: 1.01%

Question: With `CC[C@]1(O)C[C@@H]2CN(CCc3c([nH]c4ccccc34)[C@@](C(=O)OC)(c3cc4c(cc3OC)N(C)[C@H]3[C@@](O)(C(=O)OC)[C@H](OC(C)=O)[C@]5(CC)C=CCN6CC[C@]43[C@@H]65)C2)C1` as the molecule, how does the inhibition read?
Answer: -6.49%

Question: Which inhibition does the source give for `CCc1ccc(NC2Nc3cc(C)nn3S2)cc1` (stereo unspecified) here?
Answer: 5.97% (active)

Question: Which inhibition does the source give for `O=C(Nc1ccc(NC(=O)c2cccs2)cn1)c1ccco1` here?
Answer: 6.87% (active)

Question: Which inhibition does the source give for `Cc1nn(-c2ccc([N+](=O)[O-])cc2)c(N)c1-c1ccccc1` here?
Answer: 6.97% (active)

Question: Which inhibition does the source give for `CCN(CC(=O)Nc1c(F)cccc1F)C(=O)c1cnc(C)cn1` here?
Answer: 0.25%

Question: Which inhibition does the source give for `CCC(=O)Nc1ccc(-c2ccc(N3CCCCC3)nn2)cc1` here?
Answer: 2.89% (active)

Question: With `O=C(Nc1ncccc1O)c1ccc(S(=O)(=O)N2CCCC2)cc1` as the molecule, how does the inhibition read?
Answer: 5.53% (active)

Question: With `Cc1sc(NC(=O)c2ccc3ncsc3c2)c(C(N)=O)c1C` as the molecule, how does the inhibition read?
Answer: 5.5% (active)

Question: With `CC(=O)Nc1cccc(C(=O)OCC(=O)c2ccc3c(c2)OCO3)c1` as the molecule, how does the inhibition read?
Answer: 5.14% (active)

Question: For `CC(Oc1ccccc1[N+](=O)[O-])C(=O)N/N=C/c1ccoc1` (stereo unspecified), which inhibition is on record?
Answer: -0.59%

Question: For `O=C(NC(=S)Nc1ccc(Cl)cc1Cl)C1CC1`, which inhibition is on record?
Answer: 3.76% (active)

Question: With `Cc1csc(SCC(=O)Nc2sccc2C#N)n1` as the molecule, how does the inhibition read?
Answer: 10.8% (active)

Question: With `CC(=O)Nc1cccc(-c2csc(Nc3cccc(C)n3)n2)c1` as the molecule, how does the inhibition read?
Answer: 8.58% (active)
